Paper PMC11006913

How the values were obtained:
Assay in all cases: PBM; 200 nM protein, PBS
Details in all cases: dsDNA, one strand shown
HESX1 [1] = target: HESX1 (Homo sapiens, UniProt Q9UBX0 95-180, R165K)
SHOX [2] = target: SHOX (Homo sapiens, UniProt O15266 103-189)
ALX4 [3] = target: ALX4 (Homo sapiens, UniProt Q9H161 200-286)
ALX4 [4] = target: ALX4 (Homo sapiens, UniProt Q9H161 200-286, Q225E)
HESX1 [5] = target: HESX1 (Homo sapiens, UniProt Q9UBX0 95-180)
ALX1 [6] = target: ALX1 (Homo sapiens, UniProt Q15699 118-204, L144V)
Sequence of ALX1 (Homo sapiens, UniProt Q15699 118-204, L144V) (Q15699 118-204 L144V): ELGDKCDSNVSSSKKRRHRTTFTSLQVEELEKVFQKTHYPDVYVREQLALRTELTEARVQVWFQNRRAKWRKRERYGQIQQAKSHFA

ALX3 [7] = target: ALX3 (Homo sapiens, UniProt O95076 139-225, N203Q)
Sequence of ALX3 (Homo sapiens, UniProt O95076 139-225, N203Q) (O95076 139-225 N203Q): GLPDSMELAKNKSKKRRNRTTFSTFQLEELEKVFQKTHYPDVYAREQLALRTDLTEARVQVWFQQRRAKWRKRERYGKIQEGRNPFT

SHOX [8] = target: SHOX (Homo sapiens, UniProt O15266 103-189, R173C)
Sequence of SHOX (Homo sapiens, UniProt O15266 103-189, R173C) (O15266 103-189 R173C): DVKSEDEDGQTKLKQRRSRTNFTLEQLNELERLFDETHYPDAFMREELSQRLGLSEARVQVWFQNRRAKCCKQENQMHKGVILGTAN

ALX1 [9] = target: ALX1 (Homo sapiens, UniProt Q15699 118-204, L144R)
Sequence of ALX1 (Homo sapiens, UniProt Q15699 118-204, L144R) (Q15699 118-204 L144R): as the sequence (Q15699 118-204 L144V) above, with V27R counted along it

ALX3 [10] = target: ALX3 (Homo sapiens, UniProt O95076 139-225)
Sequence of ALX3 (Homo sapiens, UniProt O95076 139-225) (O95076 139-225): as the sequence (O95076 139-225 N203Q) above, with Q65N counted along it

PROP1 [11] = target: PROP1 (Homo sapiens, UniProt O75360 56-141)
Sequence of PROP1 (Homo sapiens, UniProt O75360 56-141) (O75360 56-141): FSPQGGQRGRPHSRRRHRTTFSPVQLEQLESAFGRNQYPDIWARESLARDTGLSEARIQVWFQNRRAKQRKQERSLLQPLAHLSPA

HESX1 [12] = target: HESX1 (Homo sapiens, UniProt Q9UBX0 95-180, R109Q)
Sequence of HESX1 (Homo sapiens, UniProt Q9UBX0 95-180, R109Q) (Q9UBX0 95-180 R109Q): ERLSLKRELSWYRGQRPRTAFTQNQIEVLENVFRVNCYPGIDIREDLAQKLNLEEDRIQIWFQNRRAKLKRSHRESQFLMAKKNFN

PROP1 [13] = target: PROP1 (Homo sapiens, UniProt O75360 56-141, R99H)
Sequence of PROP1 (Homo sapiens, UniProt O75360 56-141, R99H) (O75360 56-141 R99H): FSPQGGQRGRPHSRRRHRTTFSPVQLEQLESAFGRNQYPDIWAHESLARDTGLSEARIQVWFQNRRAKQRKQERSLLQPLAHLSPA

ALX3 [14] = target: ALX3 (Homo sapiens, UniProt O95076 139-225, L168Q)
Sequence of ALX3 (Homo sapiens, UniProt O95076 139-225, L168Q) (O95076 139-225 L168Q): as the sequence (O95076 139-225 N203Q) above, with L30Q, Q65N counted along it

HESX1 [15] = target: HESX1 (Homo sapiens, UniProt Q9UBX0 95-180, P111T)
Sequence of HESX1 (Homo sapiens, UniProt Q9UBX0 95-180, P111T) (Q9UBX0 95-180 P111T): as the sequence (Q9UBX0 95-180 R109Q) above, with Q15R, P17T counted along it

ALX3 [16] = target: ALX3 (Homo sapiens, UniProt O95076 139-225, L168V)
Sequence of ALX3 (Homo sapiens, UniProt O95076 139-225, L168V) (O95076 139-225 L168V): as the sequence (O95076 139-225 N203Q) above, with L30V, Q65N counted along it

PROP1 [17] = target: PROP1 (Homo sapiens, UniProt O75360 56-141, F88S)
Sequence of PROP1 (Homo sapiens, UniProt O75360 56-141, F88S) (O75360 56-141 F88S): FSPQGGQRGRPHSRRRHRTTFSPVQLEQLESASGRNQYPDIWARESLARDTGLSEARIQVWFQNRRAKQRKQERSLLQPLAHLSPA

HESX1 [18] = target: HESX1 (Homo sapiens, UniProt Q9UBX0 95-180, F115L)
Sequence of HESX1 (Homo sapiens, UniProt Q9UBX0 95-180, F115L) (Q9UBX0 95-180 F115L): as the sequence (Q9UBX0 95-180 R109Q) above, with Q15R, F21L counted along it

ALX1 [19] = target: ALX1 (Homo sapiens, UniProt Q15699 118-204)
Sequence of ALX1 (Homo sapiens, UniProt Q15699 118-204) (Q15699 118-204): as the sequence (Q15699 118-204 L144V) above, with V27L counted along it

ALX3 [20] = target: ALX3 (Homo sapiens, UniProt O95076 139-225, N203S)
Sequence of ALX3 (Homo sapiens, UniProt O95076 139-225, N203S) (O95076 139-225 N203S): as the sequence (O95076 139-225 N203Q) above, with Q65S counted along it

Sequence of ALX4 (Homo sapiens, UniProt Q9H161 200-286) (Q9H161 200-286): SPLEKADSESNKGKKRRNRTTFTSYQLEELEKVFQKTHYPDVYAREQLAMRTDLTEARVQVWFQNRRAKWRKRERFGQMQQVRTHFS
Sequence of SHOX (Homo sapiens, UniProt O15266 103-189) (O15266 103-189): as the sequence (O15266 103-189 R173C) above, with C71R counted along it
Sequence of HESX1 (Homo sapiens, UniProt Q9UBX0 95-180, R165K) (Q9UBX0 95-180 R165K): as the sequence (Q9UBX0 95-180 R109Q) above, with Q15R, R71K counted along it
Sequence of ALX4 (Homo sapiens, UniProt Q9H161 200-286, Q225E) (Q9H161 200-286 Q225E): as the sequence (Q9H161 200-286) above, with Q26E counted along it
Sequence of HESX1 (Homo sapiens, UniProt Q9UBX0 95-180) (Q9UBX0 95-180): as the sequence (Q9UBX0 95-180 R109Q) above, with Q15R counted along it

| Sequence | binding signal (HESX1 [1]) | binding signal (SHOX [2]) | binding signal (ALX4 [3]) | binding signal (ALX4 [4]) | binding signal (HESX1 [5]) | binding signal (ALX1 [6]) | binding signal (ALX3 [7]) | binding signal (SHOX [8]) | binding signal (ALX1 [9]) | binding signal (ALX3 [10]) | binding signal (PROP1 [11]) | binding signal (HESX1 [12]) | binding signal (PROP1 [13]) | binding signal (ALX3 [14]) | binding signal (HESX1 [15]) | binding signal (ALX3 [16]) | binding signal (PROP1 [17]) | binding signal (HESX1 [18]) | binding signal (ALX1 [19]) | binding signal (ALX3 [20]) |
| --- | --- | --- | --- | --- | --- | --- | --- | --- | --- | --- | --- | --- | --- | --- | --- | --- | --- | --- | --- | --- |
| CATAATTA | 12.9 upbm affinity estimate (log intensity, higher = more binding, comparable within an allelic series) | 12.4 upbm affinity estimate (log intensity, higher = more binding, comparable within an allelic series) | 14.2 upbm affinity estimate (log intensity, higher = more binding, comparable within an allelic series) | 13.7 upbm affinity estimate (log intensity, higher = more binding, comparable within an allelic series) | 12.9 upbm affinity estimate (log intensity, higher = more binding, comparable within an allelic series) | 12 upbm affinity estimate (log intensity, higher = more binding, comparable within an allelic series) | 8.61 upbm affinity estimate (log intensity, higher = more binding, comparable within an allelic series) | 10 upbm affinity estimate (log intensity, higher = more binding, comparable within an allelic series) | 11.6 upbm affinity estimate (log intensity, higher = more binding, comparable within an allelic series) | 12.6 upbm affinity estimate (log intensity, higher = more binding, comparable within an allelic series) | 11.8 upbm affinity estimate (log intensity, higher = more binding, comparable within an allelic series) | 9.21 upbm affinity estimate (log intensity, higher = more binding, comparable within an allelic series) | 11.5 upbm affinity estimate (log intensity, higher = more binding, comparable within an allelic series) | 10.8 upbm affinity estimate (log intensity, higher = more binding, comparable within an allelic series) | 11.3 upbm affinity estimate (log intensity, higher = more binding, comparable within an allelic series) | 10.4 upbm affinity estimate (log intensity, higher = more binding, comparable within an allelic series) | 8.12 upbm affinity estimate (log intensity, higher = more binding, comparable within an allelic series) | 7.94 upbm affinity estimate (log intensity, higher = more binding, comparable within an allelic series) | 12.6 upbm affinity estimate (log intensity, higher = more binding, comparable within an allelic series) | 8.73 upbm affinity estimate (log intensity, higher = more binding, comparable within an allelic series) |
| CTTAATTA | 13.6 upbm affinity estimate (log intensity, higher = more binding, comparable within an allelic series) | 13.2 upbm affinity estimate (log intensity, higher = more binding, comparable within an allelic series) | 14.5 upbm affinity estimate (log intensity, higher = more binding, comparable within an allelic series) | 14.3 upbm affinity estimate (log intensity, higher = more binding, comparable within an allelic series) | 13.4 upbm affinity estimate (log intensity, higher = more binding, comparable within an allelic series) | 12.3 upbm affinity estimate (log intensity, higher = more binding, comparable within an allelic series) | 8.7 upbm affinity estimate (log intensity, higher = more binding, comparable within an allelic series) | 10.8 upbm affinity estimate (log intensity, higher = more binding, comparable within an allelic series) | 11.9 upbm affinity estimate (log intensity, higher = more binding, comparable within an allelic series) | 12.9 upbm affinity estimate (log intensity, higher = more binding, comparable within an allelic series) | 12.1 upbm affinity estimate (log intensity, higher = more binding, comparable within an allelic series) | 10.5 upbm affinity estimate (log intensity, higher = more binding, comparable within an allelic series) | 12.1 upbm affinity estimate (log intensity, higher = more binding, comparable within an allelic series) | 11.4 upbm affinity estimate (log intensity, higher = more binding, comparable within an allelic series) | 12.3 upbm affinity estimate (log intensity, higher = more binding, comparable within an allelic series) | 11.1 upbm affinity estimate (log intensity, higher = more binding, comparable within an allelic series) | 8.21 upbm affinity estimate (log intensity, higher = more binding, comparable within an allelic series) | 8.38 upbm affinity estimate (log intensity, higher = more binding, comparable within an allelic series) | 12.9 upbm affinity estimate (log intensity, higher = more binding, comparable within an allelic series) | 8.85 upbm affinity estimate (log intensity, higher = more binding, comparable within an allelic series) |
| GATAATTA | 13.6 upbm affinity estimate (log intensity, higher = more binding, comparable within an allelic series) | 12.6 upbm affinity estimate (log intensity, higher = more binding, comparable within an allelic series) | 14.4 upbm affinity estimate (log intensity, higher = more binding, comparable within an allelic series) | 14.1 upbm affinity estimate (log intensity, higher = more binding, comparable within an allelic series) | 13.4 upbm affinity estimate (log intensity, higher = more binding, comparable within an allelic series) | 12.3 upbm affinity estimate (log intensity, higher = more binding, comparable within an allelic series) | 8.59 upbm affinity estimate (log intensity, higher = more binding, comparable within an allelic series) | 10.1 upbm affinity estimate (log intensity, higher = more binding, comparable within an allelic series) | 11.8 upbm affinity estimate (log intensity, higher = more binding, comparable within an allelic series) | 12.9 upbm affinity estimate (log intensity, higher = more binding, comparable within an allelic series) | 12 upbm affinity estimate (log intensity, higher = more binding, comparable within an allelic series) | 9.64 upbm affinity estimate (log intensity, higher = more binding, comparable within an allelic series) | 12 upbm affinity estimate (log intensity, higher = more binding, comparable within an allelic series) | 11.2 upbm affinity estimate (log intensity, higher = more binding, comparable within an allelic series) | 11.9 upbm affinity estimate (log intensity, higher = more binding, comparable within an allelic series) | 10.8 upbm affinity estimate (log intensity, higher = more binding, comparable within an allelic series) | 7.94 upbm affinity estimate (log intensity, higher = more binding, comparable within an allelic series) | 8.2 upbm affinity estimate (log intensity, higher = more binding, comparable within an allelic series) | 12.8 upbm affinity estimate (log intensity, higher = more binding, comparable within an allelic series) | 8.72 upbm affinity estimate (log intensity, higher = more binding, comparable within an allelic series) |
| GCAATTAA | 12.6 upbm affinity estimate (log intensity, higher = more binding, comparable within an allelic series) | 12.1 upbm affinity estimate (log intensity, higher = more binding, comparable within an allelic series) | 13.8 upbm affinity estimate (log intensity, higher = more binding, comparable within an allelic series) | 13.3 upbm affinity estimate (log intensity, higher = more binding, comparable within an allelic series) | 12.7 upbm affinity estimate (log intensity, higher = more binding, comparable within an allelic series) | 11.6 upbm affinity estimate (log intensity, higher = more binding, comparable within an allelic series) | 8.37 upbm affinity estimate (log intensity, higher = more binding, comparable within an allelic series) | 9.65 upbm affinity estimate (log intensity, higher = more binding, comparable within an allelic series) | 11.3 upbm affinity estimate (log intensity, higher = more binding, comparable within an allelic series) | 12.4 upbm affinity estimate (log intensity, higher = more binding, comparable within an allelic series) | 11.5 upbm affinity estimate (log intensity, higher = more binding, comparable within an allelic series) | 9.34 upbm affinity estimate (log intensity, higher = more binding, comparable within an allelic series) | 11.6 upbm affinity estimate (log intensity, higher = more binding, comparable within an allelic series) | 10.7 upbm affinity estimate (log intensity, higher = more binding, comparable within an allelic series) | 11.2 upbm affinity estimate (log intensity, higher = more binding, comparable within an allelic series) | 10.2 upbm affinity estimate (log intensity, higher = more binding, comparable within an allelic series) | 7.72 upbm affinity estimate (log intensity, higher = more binding, comparable within an allelic series) | 7.72 upbm affinity estimate (log intensity, higher = more binding, comparable within an allelic series) | 12.2 upbm affinity estimate (log intensity, higher = more binding, comparable within an allelic series) | 8.51 upbm affinity estimate (log intensity, higher = more binding, comparable within an allelic series) |
